Laboratory results published in PubChem BioAssay AID493073 (Broad Institute, 2011).
About 810 (68%) of roughly 1,200 compounds were called active. No rule for the calls is given here. So high a share suggests a set chosen from earlier hits. A selection follows. Entries with a potency or affinity are not part of this list.

Assay: reducers of TRPM1 reporter luminescence, concentration series – cell-based, SK-MEL-5, cherry-picked, set 3, MITF inhibitor project, dose response (AID 493073)
Settings: SK-MEL-5 TRPM1 promoter luciferase, 24 h; series mostly up to 35 µM; activity change, negative = inhibition: at the top concentration

Activity change, negative = inhibition, inactive:
Cc1ccc(NC(=O)Cc2noc3ccccc23)cc1 101%
C=CCNC(=O)c1ccc2nc(Cc3ccc(OC)cc3)oc2c1 19.8%
Cc1c(C(=O)Nc2ccc(S(=O)(=O)N(C)C3CCN(C)CC3)cc2)oc2c(Cl)cccc12 -97.5%
c1ccc(CSc2nnc(-c3ccco3)n2Cc2ccco2)cc1 75.4%
Cc1cccc(NC(=O)Cc2ccc(Br)cc2)n1 117%
O=C(NC1CC1)C1CCN(S(=O)(=O)c2ccc(Cl)c([N+](=O)[O-])c2)CC1 -67.9%
CN(c1ccc(O)cc1)c1nc(O)c(C2=c3ccccc3=NC2=O)s1 116%
CCOC(=O)c1cc(-c2ccc(OC)cc2)n[nH]1 78%
COc1c(C)cccc1C(=O)Nc1ccc(N2CCN(S(C)(=O)=O)CC2)cc1 -65.2%
Cc1ccc2oc(Nc3nc(C)c(C)c(C)n3)nc2c1 28.3%
Cc1c(OCC(=O)NC2CC(C)(C)NC(C)(C)C2)ccc2c1oc(=O)c1ccccc12 -99.4%
O=C1c2ccccc2C(=O)N1CCSc1ccccc1 102%
COc1cc(OC)cc(C(=O)Nc2ccc3c(c2)OCCO3)c1 98.8%
CN(C)CCNC(=O)/C(=C/c1ccc(-c2ccc(Cl)cc2)o1)NC(=O)c1ccccc1 -96.9%
CN(C)/C=N/c1ncc(C(=O)c2ccccc2)s1 55.9%
COc1ccc(-c2csc(N(C)C(=O)c3ccco3)n2)cc1 74%
CC(=O)c1sc(N/N=C\c2ccc(N(C)C)cc2)nc1C 82.6%
Cc1csc(N/N=C/c2ccc([N+](=O)[O-])cc2)n1 61%
C(=N\Nc1cc(N2CCCCC2)ncn1)/c1ccco1 -23.1%
O=C(/C=C/c1ccccc1Cl)NC1CCCCC1 -21.5%
N#C/C(=C\c1c[nH]c2ccccc12)C(=O)NC1CC1 85.3%
N#C/C(=C\c1cccs1)C(=O)NCC1CCCO1 (stereo unspecified) 116%
CCC1CCCCN1CCCNC(=O)c1cn(CC)c2ccc(S(=O)(=O)N(C)C3CCCCC3)cc2c1=O (stereo unspecified) -22.7%
O=C(Cn1nnc(-c2ccccc2Cl)n1)N1CCCCC1 -1.19%
COc1ccc(CCC(=O)N2CCc3ccccc32)cc1 67.5%
Cc1ccc(C(=O)NC2=NCCS2)cc1Cl 71.2%
Cc1ccc(C(=O)Nc2ccccc2Cl)cc1 54.6%
COc1ccc2c(c1OC)C(=O)N(c1ccc(C)cc1)C2 52.1%
ClC1(Cl)CC1CSc1nnc(-c2ccncc2)o1 (stereo unspecified) 83%
CCC(=O)NCCc1nc2cc(NC(=O)c3cccc([N+](=O)[O-])c3)ccc2n1C 51.1%
O=C(Nc1nnc(Cc2ccccc2)s1)c1ccccc1 68.1%
COC(=O)c1c(NC(=O)c2nc3ccccc3s2)sc2c1CC(C)(C)NC2(C)C -108%
CC1(C)Cc2c(sc(NC(=O)Nc3ccccc3)c2C(N)=O)CO1 69.1%
CCC(=O)Nc1cc(C(=O)OCC(=O)c2ccccc2Cl)ccc1C 76.3%
N#Cc1cnn2cc(CCN3CCOCC3)c(-c3ccc(F)cc3)nc12 10.1%
CC(C)N1C(=O)S/C(=C\c2ccc(-c3ccc(Cl)c(C(=O)O)c3)o2)C1=O 7.32%
OCC1CCCC(n2cnc3c(=S)nc[nH]c32)O1 (stereo unspecified) 13.4%
O=C(Nc1ccccc1Cl)Nc1cccc2cccnc12 68%
CCOc1ccc(C(=O)N2CCc3ccccc32)cc1 38.1%
O=C(c1cc2ccccc2oc1=O)N1CCN(c2ncccn2)CC1 67.3%
O=C(NCCNc1ccccc1[N+](=O)[O-])c1cc(F)c(F)cc1Cl -57.4%
Cc1cc2oc3ccc(NCCC4CCCN4C)cc3c(=O)c2cc1C (stereo unspecified) -104%
CS(=O)(=O)c1ccc2nc(NC(=O)c3ccccc3)sc2c1 12.7%
CC1Cc2ccccc2N1C(=O)c1ccc(Br)o1 (stereo unspecified) 81.6%
CCNC(=O)CC1C(=O)N(c2ccc(F)cc2)C(=O)N1CCc1ccc(OC)cc1 (stereo unspecified) 15.2%
COc1ccc(C(=O)CCNc2ccc(F)cc2)cc1 85.6%
CCN1CCN(c2ccc(S(=O)(=O)N3CCCCC3)cc2NC(=O)/C=C/c2cccc(OC)c2OC)CC1 -98%
Cc1ccccc1C(=O)O/N=C(\N)c1ccc([N+](=O)[O-])cc1 13%
COc1ccccc1N1CCN(/N=C/c2ccc([N+](=O)[O-])cc2)CC1 -13.3%
N/C(=N\OC(=O)c1ccc([N+](=O)[O-])cc1)c1ccc(Br)cc1 95.2%
Cc1ccc(NC(=O)c2ccccc2)cc1 80.8%
O=C(Nc1ccc(-c2cn3c(n2)SCC3)cc1)c1ccco1 56%
Cc1ccc(CC(=O)Nc2ccc(Cl)cn2)cc1 56.5%
CC(=O)COc1ccc2cc(-c3ccccc3)c(=O)oc2c1 59.7%
O=C(N/N=C/C=C/c1ccccc1)c1ccccn1 94.3%
O=C(NC1=NCCS1)c1ccc(Cl)c(Cl)c1 44.6%
COc1ccc(NC(=O)C2COc3ccccc3O2)cc1 (stereo unspecified) -82.9%
Cc1ccc(Nc2nnc(-c3ccccc3N)o2)cc1C 94.4%
COCc1cc(C)nc2sc(C(=O)Nc3cccc(OC)c3)c(N)c12 -17%
COc1ccc(/C=C/C(=O)NC(=S)N2CCN(c3ccccc3OC)CC2)cc1 69.5%
c1cnc(SCCOc2ccc3c(c2)CCC3)nc1 24.9%
O=C(Nc1ccccn1)c1ccc(Br)s1 56.3%
Cc1cc(N2CCOCC2)n2ncc(-c3ccccc3Cl)c2n1 102%
CC(=C/c1ccco1)/C=N/N1CCN(c2ccccc2)CC1 -79.5%
CCN(CC(=O)Nc1ccc2c(c1)OCCO2)C(=O)c1ccc([N+](=O)[O-])s1 -34.7%
Cc1ccc(NC(=O)c2cc(N3C(=O)C=CC3=O)ccc2N2CCOCC2)cc1Cl -88.5%
CS(=O)(=O)N1CCN(c2nc3ccc(Cl)cc3s2)CC1 78.7%
CCN(CC)C(=O)CCCOc1ccc(Cl)cc1Cl 20.3%
O=C(Nc1ccccc1F)C(=O)Nc1cccc2ccccc12 19.6%
COc1cc2ccccc2cc1C(=O)Nc1ccc(N2CCN(C)CC2)cc1 138%
CCOc1ccc(N/C=C/C(=O)c2ccc(OC)c(OC)c2)cc1 105%
CCCOC(=O)c1ccc(NC(=O)C2CCCO2)cc1 (stereo unspecified) 109%
CCOc1cccc(C(=O)NC2=NCCS2)c1 28%
O=[N+]([O-])c1cc(C(F)(F)F)ccc1NCCc1ccccn1 80.2%
Cc1cccc(OCC(=O)Nc2cccc(O)c2)c1 60.4%
COc1cccc(NC(=O)c2cnn(-c3ccccc3)c2C)c1 -9.88%
Cc1ccc(OCC(=O)Nc2cccc(C)n2)c(C)c1 69.9%
COc1cccc(NC(=O)c2cc3ccccc3cc2OC)c1 51.2%
O=C(/C=C/c1ccc2c(c1)OCCO2)c1ccccc1 -51.6%
O=C(Nc1ccccc1F)c1ccc2c(c1)OCO2 -47.3%
CC(=O)N(c1nnc(-c2cccc(C)c2)s1)C1CCCC1 101%
C/C(=N\Nc1nccnc1Cl)c1ccc(O)c(C)c1 91.9%
CN1CCN(CCCOc2ccc(-c3ccccc3)cc2)CC1 13.4%
COc1ccc(C(=O)CN2Cc3ccccc3C2=N)cc1 76.8%
CCCOc1ccc(-c2c(=O)n(O)c3ccccc3[n+]2[O-])cc1 37.1%
O=C(c1ccc(F)cc1)N1CCC(c2ccccc2)C1 (stereo unspecified) 104%
COc1ccc2oc(=O)c(C(=O)Nc3ccccc3C)cc2c1 -2.57%
COc1ccc(NC(=O)c2cc3ccccc3oc2=O)c(OC)c1 52.2%
COc1ccc(N/C=C\C(=O)c2ccc3ccccc3c2)cc1 88.6%
COc1ccc(COC(=O)c2n[nH]c3ccccc23)cc1F 47.7%
Cc1ccc(C(CNS(=O)(=O)c2ccc(Br)cc2)N2CCN(C)CC2)cc1 (stereo unspecified) -81.2%
COc1ccc(/C=C/c2cc(C(F)(F)F)on2)cc1 107%
Cc1cccc(OCc2nc3ccccc3n2C)c1 -19.5%
O=C(/C=C/c1ccc2c(c1)OCO2)N1CCCCC1 62.1%
O=C(Nc1ccccc1)C1Cc2ccccc2CN1C(=O)c1ccco1 (stereo unspecified) 73.5%
CC(C)C(=O)Nc1ccc2nn(-c3ccc(F)cc3)nc2c1 7.63%
CC(=O)Oc1ccc(C)cc1-n1nc2ccccc2n1 65.9%
CCOCCCNC(=O)/C(C#N)=C/c1ccc([N+](=O)[O-])o1 -96.3%
Cc1nc(NCCOc2ccccc2)sc1C(=O)Nc1ccccc1 46.1%
CCOC(=O)c1ccc2nc(C)c(CCC(C)=O)c(Cl)c2c1 105%
CCOC(=O)c1sc(NC(=O)Nc2ccc(Cl)cc2)nc1C 96.9%
O=C(Cc1ccccc1)Nc1ccc(NC(=O)c2ccco2)nc1 -37.9%
COc1ccc2oc(=N)c(C(=O)Nc3ccccc3Cl)cc2c1 21.5%
Cn1c(/C(C#N)=C/c2ccc(-c3ccc(S(N)(=O)=O)cc3)o2)nc2ccccc21 -79.9%
COc1ccc(/C=N/Nc2ccccn2)cc1OC 97.2%
S=c1[nH]nc(-c2ccco2)n1/N=C/C(Cl)=C/c1ccccc1 77.9%
Nc1ccccc1SC1CC(=O)N(c2ccc3c(c2)OCCO3)C1=O (stereo unspecified) 82.2%
COc1ccccc1N1CCN(/N=C/c2cccc(Cl)c2)CC1 132%
Cc1csc(NC(=O)Cc2c(F)cccc2Cl)n1 78.6%
Clc1ccc(-c2noc(CN3CCOCC3)n2)cc1 81.6%
Cc1ccc(NC(=O)c2cnc3ccccc3n2)cc1C 44.3%
O=C(CC(=O)c1ccccc1)Nc1ccccc1 12.2%
COc1ccc(-c2noc(-c3cccs3)n2)cc1OC 95.4%
CCc1nc2oc3ccc(C)cc3c(=O)c2cc1C(=O)OC 89.6%
CCOc1ccc2nc(NC(=O)Cc3cccs3)sc2c1 92.9%
Cc1[nH]nc(Nc2ccc(Br)cc2)c1[N+](=O)[O-] 91.7%
CS/C(N)=N/N=C/c1ccc2c(c1)OCO2 103%
COc1cccc(/C=N/Nc2nc3ccccc3[nH]2)c1OC 125%
COc1ccccc1N1CCN(/N=C\c2ccccc2)CC1 104%
CC(C)c1ccc(C(=O)Nc2cccnc2)cc1 12.8%
COC(=O)c1ccc(/C=N/Nc2nc(C)c(C)s2)cc1 36%
